Source: PubChem BioAssay AID1159580 (chemical genetic matrix, 2015)
Several values for one entry are separate records, joined by “and”; a condition that tells them apart may be missing. Identical values can stand only once. About 2,000 (36%) of roughly 5,500 compounds were called active. About 18% were inconclusive and are not listed. Cut-off read from the data, not from the text of the source: active = normalized growth mostly below about 0.91 (no sharp cut-off); inconclusive = no clear call, values can overlap the other calls; inactive = mostly above about 0.92. The list shows a part of the results.

Test: chemical genetic growth profiling, strain panel (AID 1159580);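 note: tested at 20 µM; growth read once vehicle control cultures reached saturation at 30 °C; 1 = growth at the plate median or of vehicle wells; lower values mean less growth of the strain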
Conditions: S. cerevisiae deletion strains, growth OD

Measured: normalized growth

Oc1cc2c(cc1O)C1c3ccc(O)c(O)c3OCC1(O)C2 (centres undefined)
inactive: locus YAL021C, strain ccr4, hits give low values 1 | locus YAL030W, strain snc1, hits give low values 1.01 | locus YBL061C, strain skt5, hits give low values 0.993 | locus YBR009C, strain hhf1, hits give low values 1 | locus YBR021W, strain FUR4, hits give low values 1.01 | locus YBR023C, strain chs3, hits give low values 0.995 | locus YBR171W, strain sec66, hits give low values 1.01 | locus YBR229C, strain ROT2, hits give low values 1 | locus YBR231C, strain swc5, hits give low values 0.956 | locus YBR279W, strain paf1, hits give low values 0.984 | locus YCL011C, strain gbp2, hits give low values 1.01 | locus YCL016C, strain dcc1, hits give low values 1 | locus YCL029C, strain bik1, hits give low values 0.997 | locus YCL069W, strain vba3, hits give low values 1.02 | locus YCR088W, strain abp1, hits give low values 1.02 | locus YDL005C, strain med2, hits give low values 1 | locus YDL035C, strain GPR1, hits give low values 0.973 | locus YDL040C, strain nat1, hits give low values 1.04 | locus YDL074C, strain BRE1, hits give low values 0.852 | locus YDL101C, strain DUN1, hits give low values 0.908 | locus YDL185W, strain tfp1, hits give low values 0.961 | locus YDL192W, strain arf1, hits give low values 0.997 | locus YDR001C, strain nth1, hits give low values 1.02 | locus YDR069C, strain doa4, hits give low values 0.936 | locus YDR101C, strain arx1, hits give low values 1.07 | locus YDR137W, strain rgp1, hits give low values 1.05 | locus YDR159W, strain sac3, hits give low values 1.03 | locus YDR195W, strain ref2 1.02 | locus YDR297W, strain sur2, hits give low values 1.01 | locus YDR318W, strain mcm21, hits give low values 0.99 | locus YDR334W, strain swr1, hits give low values 0.991 | locus YDR335W, strain msn5, hits give low values 0.996 | locus YDR388W, hits give low values 0.998 | locus YDR392W, strain spt3, hits give low values 0.991 | locus YDR502C, strain sam2, hits give low values 1.01 | locus YEL003W, strain gim4, hits give low values 1.01 | locus YEL037C, strain rad23, hits give low values 1.02 | locus YEL061C, strain CIN8 (second series), hits give low values 1.02 | locus YEL061C, strain CIN8, hits give low values 0.964 | locus YER015W, strain faa2, hits give low values 0.983 | locus YER016W, strain bim1, hits give low values 1.02 | locus YER110C, hits give low values 0.999 | locus YER111C, strain swi4, hits give low values 0.961 | locus YER155C, strain BEM2 (second series), hits give low values 1.02 | locus YER155C, strain BEM2, hits give low values 1.02 | locus YER167W, strain BCK2, hits give low values 1.04 | locus YFR010W, strain ubp6, hits give low values 0.983 | locus YGL078C, strain dbp3, hits give low values 0.972 | locus YGL086W, strain mad1, hits give low values 0.966 | locus YGL173C, strain kem1, hits give low values 0.985 | locus YGL227W, strain vid30, hits give low values 1.01 | locus YGL240W, strain doc1, hits give low values 1.04 | locus YGL248W, strain PDE1, hits give low values 0.893 | locus YGL253W, strain hxk2, hits give low values 1.01 | locus YGR078C, strain PAC10, hits give low values 0.916 | locus YGR135W, strain pre9, hits give low values 0.946 | locus YGR252W, strain gcn5, hits give low values 0.992 | locus YHR013C, strain ard1, hits give low values 0.987 | locus YHR027C, strain rpn1, hits give low values 0.98 | locus YHR030C, strain SLT2, hits give low values 1 | locus YHR079C, strain IRE1 (second series), hits give low values 1.01 | locus YHR079C, strain IRE1, hits give low values 1.01 | locus YHR094C, strain hxt1, hits give low values 1.01 | locus YHR142W, strain chs7, hits give low values 0.99 | locus YHR200W, strain rpn10, hits give low values 0.976 | locus YIL066C, strain RNR3, hits give low values 0.939 | locus YIL073C, strain SPO22, hits give low values 0.683 | locus YIL125W, strain kgd1, hits give low values 1 | locus YIR030C, strain dcg1, hits give low values 1.01 | locus YJL092W, strain hpr5, hits give low values 1.02 | locus YJL095W, strain BCK1 (second series), hits give low values 1.01 | locus YJL095W, strain BCK1, hits give low values 0.811 and 0.994 | locus YJL115W, strain asf1, hits give low values 1 | locus YJL129C, strain trk1, hits give low values 1.07 | locus YJL134W, strain LCB3, hits give low values 0.992 | locus YJL154C, strain vps35, hits give low values 1.02 | locus YJL164C, strain tpk1, hits give low values 0.991 | locus YJL166W, strain qcr8, hits give low values 0.991 | locus YJL168C, strain set2, hits give low values 0.984 | locus YJR043C, strain POL32, hits give low values 0.95 | locus YJR066W, strain TOR1, hits give low values 0.913 | locus YKL009W, strain mrt4, hits give low values 1.06 | locus YKL068W, hits give low values 0.983 | locus YKL085W, strain MDH1 (second series), hits give low values 0.977 | locus YKL085W, strain MDH1, hits give low values 0.977 | locus YKL160W, strain elf1, hits give low values 0.983 | locus YKR001C, strain vps1, hits give low values 1.03 | locus YKR026C, strain gcn3, hits give low values 1.01 | locus YKR091W, strain srl3, hits give low values 1.02 | locus YLL001W, strain dnm1, hits give low values 1.01 | locus YLL026W, hits give low values 1.01 | locus YLL041C, strain sdh2, hits give low values 1.03 | locus YLR027C, strain aat2, hits give low values 0.984 | locus YLR039C, strain RIC1, hits give low values 0.916 | locus YLR058C, strain SHM2, hits give low values 0.916 | locus YLR102C, strain apc9, hits give low values 0.998 | locus YLR113W, strain HOG1, hits give low values 1.07 | locus YLR221C, strain rsa3, hits give low values 0.986 | locus YLR258W, strain gsy2, hits give low values 1.02 | locus YLR262C, strain YPT6 (second series), hits give low values 0.979 | locus YLR268W, strain sec22, hits give low values 1.04 | locus YLR320W, strain mms22, hits give low values 0.999 | locus YLR330W, strain CHS5, hits give low values 0.974 | locus YLR342W, strain FKS1, hits give low values 0.979 | locus YLR357W, strain rsc2, hits give low values 0.907 | locus YLR370C, strain arc18, hits give low values 0.987 | locus YLR371W, strain rom2, hits give low values 0.932 | locus YLR384C, strain iki3, hits give low values 1 | locus YLR418C, strain cdc73, hits give low values 0.963 | locus YML032C, strain rad52, hits give low values 1.07 | locus YML120C, strain ndi1, hits give low values 1.04 | locus YML124C, strain tub3, hits give low values 1.02 | locus YMR078C, strain ctf18, hits give low values 1.01 | locus YMR125W, strain sto1, hits give low values 1.05 | locus YMR129W, hits give low values 1.03 | locus YMR205C, strain PFK2, hits give low values 1.02 | locus YMR223W, strain ubp8, hits give low values 0.977 | locus YMR231W, strain pep5, hits give low values 0.995 | locus YMR307W, strain GAS1, hits give low values 0.784 | locus YNL067W, strain RPL9B, hits give low values 0.931 | locus YNL071W, strain lat1, hits give low values 1.01 | locus YNL153C, strain GIM3, hits give low values 0.908 | locus YNL183C, strain NPR1, hits give low values 0.907 | locus YNL209W, strain ssb2, hits give low values 0.958 | locus YNL233W, strain BNI4, hits give low values 0.911 | locus YNL248C, strain rpa49, hits give low values 0.995 | locus YNL250W, strain rad50, hits give low values 0.952 | locus YNL271C, strain bni1, hits give low values 0.988 | locus YNL298W, strain CLA4, hits give low values 0.991 | locus YNL307C, strain MCK1, hits give low values 0.996 | locus YNL322C, strain KRE1 (second series), hits give low values 1.01 | locus YNR049C, strain mso1, hits give low values 1.02 | locus YNR052C, strain pop2, hits give low values 0.954 | locus YOL006C, strain TOP1, hits give low values 0.585 | locus YOL012C, strain htz1 0.422 | locus YOL147C, strain pex11, hits give low values 1.01 | locus YOR001W, strain rrp6, hits give low values 0.991 | locus YOR061W, strain CKA2, hits give low values 0.945 | locus YOR069W, strain VPS5, hits give low values 0.953 | locus YOR070C, strain gyp1, hits give low values 0.965 | locus YOR080W, strain dia2, hits give low values 1.01 | locus YOR083W, strain WHI5, hits give low values 0.971 | locus YOR106W, strain vam3, hits give low values 0.985 | locus YOR136W, strain idh2, hits give low values 1.02 | locus YOR144C, strain elg1, hits give low values 1.01 | locus YOR184W, strain ser1, hits give low values 1.09 | locus YOR231W, strain MKK1, hits give low values 1.01 | locus YOR265W, strain rbl2, hits give low values 1 | locus YOR270C, strain vph1, hits give low values 1.05 | locus YOR290C, strain snf2, hits give low values 0.997 | locus YOR316C, strain cot1, hits give low values 0.996 | locus YPL051W, strain arl3, hits give low values 0.929 | locus YPL078C, strain atp4, hits give low values 1.02 | locus YPL106C, strain sse1, hits give low values 0.957 | locus YPL240C, strain hsp82, hits give low values 1.02 | locus YPL256C, strain CLN2, hits give low values 1.02 | locus YPR119W, strain clb2, hits give low values 1.01 | locus YPR141C, strain kar3, hits give low values 0.982 | locus YPR163C, strain tif3, hits give low values 1.01 | locus YPR167C, strain met16, hits give low values 1.01 | strain wtn01, hits give low values 1.02
active: locus YDL134C, strain PPH21, hits give low values 0.832 | locus YDR162C, strain NBP2, hits give low values 0.821 | locus YHR129C, strain ARP1, hits give low values 0.912 | locus YJL187C, strain SWE1 (second series), hits give low values 0.856 | locus YLR342W, strain FKS1 (second series), hits give low values 0.696 | locus YML016C, strain PPZ1, hits give low values 0.86 | locus YMR058W, strain fet3, hits give low values 0.784 | locus YNL322C, strain KRE1, hits give low values 0.902
